Laboratory results as given in publication PMC10812921, “Transcriptional Coactivator BOB1 (OBF1, OCA-B) Modulates the Specificity of DNA Recognition by the POU-Domain Factors OCT1 and OCT2 in a Monomeric Configuration”.

How the values were obtained:
[1] = target: POU1 (OCT1 POU domain) (human, UniProt P14859 260-458); assay: EMSA-SELEX-seq; no BOB1; 20 mM Tris-HCl pH 7.6, 140 mM NaCl, 10% glycerol, 0.5 mM EDTA, 0.05% Triton X-100, 0.1 mg/mL BSA, 0.1 mg/mL poly(dI-dC), 5 mM DTT, room temperature, 20 min; high values mean tight binding; conditions: protein: recombinant; dsDNA, one strand shown
Summary of the method: (§1)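 In this selection, tagged POU-domain proteins from E. coli BL21, purified under denaturing conditions and renatured, were bound to a PCR-amplified double-stranded random 35-nt library with or without coactivator protein. Reactions held 30 ng protein, 300 ng library and, where used, 28 ng coactivator protein in 20 μL Tris–HCl pH 7.6 binding buffer for 20 min at RT. Complex bands were cut from native 6% PAGE, eluted and PCR-amplified over four rounds, then Illumina-sequenced, and binding preference is the percentage of sequenced 8-mers matching a motif pattern.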

[2] = target: T1, POU2 (OCT2 POU domain) (human, UniProt P09086 175-386); assay: as above; conditions: protein: recombinant; dsDNA, one strand shown
T1 sequence: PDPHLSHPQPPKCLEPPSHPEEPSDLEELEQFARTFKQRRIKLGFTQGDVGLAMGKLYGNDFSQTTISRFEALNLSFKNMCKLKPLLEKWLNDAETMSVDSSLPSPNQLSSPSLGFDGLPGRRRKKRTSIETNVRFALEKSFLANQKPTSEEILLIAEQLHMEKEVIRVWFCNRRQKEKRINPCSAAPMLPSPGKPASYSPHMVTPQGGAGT
Summary of the method: as §1

[3] = target: POU1 (OCT1 POU domain);BOB1 (OBF1, OCA-B) (human;human, UniProt P14859;Q16633 260-458;1-256, |); assay: EMSA-SELEX-seq; with BOB1 (ternary complex band); 20 mM Tris-HCl pH 7.6, 140 mM NaCl, 10% glycerol, 0.5 mM EDTA, 0.05% Triton X-100, 0.1 mg/mL BSA, 0.1 mg/mL poly(dI-dC), 5 mM DTT, room temperature, 20 min; high values mean tight binding; conditions: protein: recombinant;recombinant; copies: 1;1; dsDNA, one strand shown
Summary of the method: as §1

[4] = target: T2, POU2 (OCT2 POU domain);BOB1 (OBF1, OCA-B) (human;human, UniProt P09086;Q16633 175-386;1-256, |); assay: as above; conditions: protein: recombinant;recombinant; copies: 1;1; dsDNA, one strand shown
T2 sequence 1: T1 sequence
T2 sequence 2: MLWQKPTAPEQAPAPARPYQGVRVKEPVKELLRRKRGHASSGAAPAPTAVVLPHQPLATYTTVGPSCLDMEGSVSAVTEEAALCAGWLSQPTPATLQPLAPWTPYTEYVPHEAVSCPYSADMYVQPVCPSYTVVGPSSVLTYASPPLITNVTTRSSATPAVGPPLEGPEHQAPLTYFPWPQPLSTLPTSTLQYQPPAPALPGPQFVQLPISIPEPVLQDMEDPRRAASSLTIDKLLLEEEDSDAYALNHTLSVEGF
Summary of the method: as §1

POU1 (OCT1 POU domain), sequence (P14859 260-458): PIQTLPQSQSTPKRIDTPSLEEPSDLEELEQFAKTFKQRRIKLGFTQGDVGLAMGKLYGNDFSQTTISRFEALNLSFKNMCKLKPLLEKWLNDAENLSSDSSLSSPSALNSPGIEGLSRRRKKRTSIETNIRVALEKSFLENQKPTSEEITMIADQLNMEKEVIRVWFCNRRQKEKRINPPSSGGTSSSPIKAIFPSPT

Row | Sequence | binding signal [1] | binding signal [2] | binding signal [3] | binding signal [4]
1 | AAACTAAC | 0.0256 % of ANNNNAAN 8-mers | 0.0316 % of ANNNNAAN 8-mers | 0.03 % of ANNNNAAN 8-mers | 0.0289 % of ANNNNAAN 8-mers
2 | AAAGGAAC | 0.0435 % of ANNNNAAN 8-mers | 0.0443 % of ANNNNAAN 8-mers | 0.0476 % of ANNNNAAN 8-mers | 0.0371 % of ANNNNAAN 8-mers
3 | AATGAAAG | 0.0751 % of ANNNNAAN 8-mers | 0.088 % of ANNNNAAN 8-mers | 0.0901 % of ANNNNAAN 8-mers | 0.0718 % of ANNNNAAN 8-mers
4 | AAATAAAA | 0.177 % of ANNNNAAN 8-mers | 0.177 % of ANNNNAAN 8-mers | 0.199 % of ANNNNAAN 8-mers | 0.171 % of ANNNNAAN 8-mers
5 | ACTGCAAA | 0.0416 % of ANNNNAAN 8-mers | 0.0397 % of ANNNNAAN 8-mers | 0.0535 % of ANNNNAAN 8-mers | 0.0264 % of ANNNNAAN 8-mers
6 | AAGCCAAT | 0.0282 % of ANNNNAAN 8-mers | 0.0247 % of ANNNNAAN 8-mers | 0.0261 % of ANNNNAAN 8-mers | 0.0272 % of ANNNNAAN 8-mers
7 | ATTTGAAC | 0.0496 % of ANNNNAAN 8-mers | 0.0558 % of ANNNNAAN 8-mers | 0.0745 % of ANNNNAAN 8-mers | 0.0553 % of ANNNNAAN 8-mers
8 | ATTAGAAA | 0.0995 % of ANNNNAAN 8-mers | 0.106 % of ANNNNAAN 8-mers | 0.0738 % of ANNNNAAN 8-mers | 0.0892 % of ANNNNAAN 8-mers
9 | ACTGTAAT | 0.0572 % of ANNNNAAN 8-mers | 0.0788 % of ANNNNAAN 8-mers | 0.0464 % of ANNNNAAN 8-mers | 0.0504 % of ANNNNAAN 8-mers
10 | ACCTGAAG | 0.0137 % of ANNNNAAN 8-mers | 0.0161 % of ANNNNAAN 8-mers | 0.0164 % of ANNNNAAN 8-mers | 0.0206 % of ANNNNAAN 8-mers
11 | AGCCGAAT | 0.0313 % of ANNNNAAN 8-mers | 0.0368 % of ANNNNAAN 8-mers | 0.0281 % of ANNNNAAN 8-mers | 0.033 % of ANNNNAAN 8-mers
12 | ATGGGAAA | 0.098 % of ANNNNAAN 8-mers | 0.1 % of ANNNNAAN 8-mers | 0.118 % of ANNNNAAN 8-mers | 0.0784 % of ANNNNAAN 8-mers
13 | ATTGCAAG | 0.0271 % of ANNNNAAN 8-mers | 0.0397 % of ANNNNAAN 8-mers | 0.0336 % of ANNNNAAN 8-mers | 0.0363 % of ANNNNAAN 8-mers
14 | ATTTAAAT | 2.83 % of ANNNNAAN 8-mers | 2.38 % of ANNNNAAN 8-mers | 0.709 % of ANNNNAAN 8-mers | 0.832 % of ANNNNAAN 8-mers
15 | ATCAGAAA | 0.0446 % of ANNNNAAN 8-mers | 0.0529 % of ANNNNAAN 8-mers | 0.0546 % of ANNNNAAN 8-mers | 0.0438 % of ANNNNAAN 8-mers
16 | AGTAAAAC | 0.0427 % of ANNNNAAN 8-mers | 0.0391 % of ANNNNAAN 8-mers | 0.0663 % of ANNNNAAN 8-mers | 0.0454 % of ANNNNAAN 8-mers
17 | AACCAAAA | 0.0522 % of ANNNNAAN 8-mers | 0.0449 % of ANNNNAAN 8-mers | 0.0753 % of ANNNNAAN 8-mers | 0.0388 % of ANNNNAAN 8-mers
18 | ACGTTAAG | 0.037 % of ANNNNAAN 8-mers | 0.0414 % of ANNNNAAN 8-mers | 0.039 % of ANNNNAAN 8-mers | 0.0405 % of ANNNNAAN 8-mers
19 | ATATCAAA | 0.0877 % of ANNNNAAN 8-mers | 0.0806 % of ANNNNAAN 8-mers | 0.0823 % of ANNNNAAN 8-mers | 0.0726 % of ANNNNAAN 8-mers
20 | AGAATAAT | 0.203 % of ANNNNAAN 8-mers | 0.3 % of ANNNNAAN 8-mers | 0.0948 % of ANNNNAAN 8-mers | 0.122 % of ANNNNAAN 8-mers
21 | ACCGCAAA | 0.0179 % of ANNNNAAN 8-mers | 0.0167 % of ANNNNAAN 8-mers | 0.018 % of ANNNNAAN 8-mers | 0.0124 % of ANNNNAAN 8-mers
22 | AATTCAAC | 0.069 % of ANNNNAAN 8-mers | 0.0708 % of ANNNNAAN 8-mers | 0.0589 % of ANNNNAAN 8-mers | 0.0512 % of ANNNNAAN 8-mers
23 | AGTGAAAC | 0.0282 % of ANNNNAAN 8-mers | 0.0178 % of ANNNNAAN 8-mers | 0.0324 % of ANNNNAAN 8-mers | 0.0206 % of ANNNNAAN 8-mers
24 | AAAAAAAA | 0.11 % of ANNNNAAN 8-mers | 0.193 % of ANNNNAAN 8-mers | 0.174 % of ANNNNAAN 8-mers | 0.13 % of ANNNNAAN 8-mers
25 | AGTAAAAT | 0.226 % of ANNNNAAN 8-mers | 0.179 % of ANNNNAAN 8-mers | 0.236 % of ANNNNAAN 8-mers | 0.148 % of ANNNNAAN 8-mers
26 | AGGAAAAG | 0.1 % of ANNNNAAN 8-mers | 0.08 % of ANNNNAAN 8-mers | 0.133 % of ANNNNAAN 8-mers | 0.0702 % of ANNNNAAN 8-mers
27 | ATGTCAAT | 0.0828 % of ANNNNAAN 8-mers | 0.0869 % of ANNNNAAN 8-mers | 0.0722 % of ANNNNAAN 8-mers | 0.0743 % of ANNNNAAN 8-mers
28 | ATGGAAAG | 0.148 % of ANNNNAAN 8-mers | 0.112 % of ANNNNAAN 8-mers | 0.199 % of ANNNNAAN 8-mers | 0.129 % of ANNNNAAN 8-mers
29 | AACTCAAT | 0.0378 % of ANNNNAAN 8-mers | 0.0437 % of ANNNNAAN 8-mers | 0.0289 % of ANNNNAAN 8-mers | 0.0314 % of ANNNNAAN 8-mers
30 | AAGGTAAG | 0.0416 % of ANNNNAAN 8-mers | 0.0478 % of ANNNNAAN 8-mers | 0.0468 % of ANNNNAAN 8-mers | 0.0545 % of ANNNNAAN 8-mers
